Source: PubChem (several laboratories)
SENP8 block-1: human SENP8 protease inhibitors, primary screen, biochemical, fluorescence, Nedd8 protein substrate, uHTS | Sentrin-specific protease 8 (Homo sapiens), Q96LD8 | inhibition, % at 20 µM | 360,000 compounds, 0.64% hits | recombinant SENP8; in the data active = inhibition mostly above about 40%, no sharp cut-off; inactive = mostly below about 27%
Target sequence (Q96LD8 whole entry, looked up): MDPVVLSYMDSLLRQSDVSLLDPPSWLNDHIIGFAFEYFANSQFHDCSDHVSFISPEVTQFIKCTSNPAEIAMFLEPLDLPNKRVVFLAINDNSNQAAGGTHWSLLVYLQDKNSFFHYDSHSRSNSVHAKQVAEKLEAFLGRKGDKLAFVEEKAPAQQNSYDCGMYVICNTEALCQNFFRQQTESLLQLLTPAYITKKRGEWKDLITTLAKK
SENP7 inh: SENP7 protease inhibitors, primary screen, biochemical, luminescence, uHTS | Sentrin-specific protease 7 (Homo sapiens), Q9BQF6 | recombinant SENP7, Z-RLRGG-aminoluciferin luminescence, 40 min | inhibition, % at 5 µM | 330,000 compounds, 1.5% hits | AID 434973, 2010;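 active = inhibition above about 50% at the single test dose, limit read from the data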;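 note: plate controls were DMSO with enzyme for no effect and no enzyme buffer wells for full effect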
Target sequence (Q9BQF6 706-1050 limits assumed): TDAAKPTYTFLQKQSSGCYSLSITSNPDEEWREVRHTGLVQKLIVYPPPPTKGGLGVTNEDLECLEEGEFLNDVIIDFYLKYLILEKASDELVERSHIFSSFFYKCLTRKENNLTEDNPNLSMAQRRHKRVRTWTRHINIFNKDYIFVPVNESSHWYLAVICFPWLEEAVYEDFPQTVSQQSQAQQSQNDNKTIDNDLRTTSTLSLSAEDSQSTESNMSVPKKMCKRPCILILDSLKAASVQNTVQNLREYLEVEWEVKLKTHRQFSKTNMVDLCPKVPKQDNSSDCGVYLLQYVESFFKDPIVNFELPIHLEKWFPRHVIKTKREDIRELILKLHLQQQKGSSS
HSP90 inh: HSP90 inhibitors, primary screen, cell lysate, luminescence; inhibition, % at 5.6 µM; 290,000 compounds, 0.91% hits; Rabbit reticulocyte lysate, luciferase refolding luminescence, 3 h; AID 1789, 2009;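 active = inhibition above the screen-wide mean plus 3 SD, computed separately per campaign, cut at about 16% in these data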;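 note: 0% = DMSO wells and 100% = 60 µM geldanamycin wells; inhibitors lower the luminescence because luciferase stays unfolded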
SENP8 block-2: SENP8 protease inhibitors, primary screen, biochemical, luminescence; Sentrin-specific protease 8 (Homo sapiens), Q96LD8; purified SENP8, Z-RLRGG-aminoluciferin cleavage; inhibition, % at 10 µM; 330,000 compounds, 1.2% hits; in the data active = inhibition above about 50%
SENP6 block: SENP6 protease inhibitors, primary screen, biochemical, luminescence, uHTS; Sentrin-specific protease 6 (Homo sapiens), Q9GZR1; Recombinant SENP6 catalytic domain, aminoluciferin luminescence; inhibition, % at 10 µM; 330,000 compounds, 1.8% hits; AID 2599, 2010;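 active = inhibition above about 50% at the single tested dose, limit read from the data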;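 note: plate controls were DMSO wells with enzyme for no effect and DMSO wells lacking enzyme for full effect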
LGR2 inh: inhibitors of bursicon-induced LGR2 CRE-luciferase signal, primary screen, cell-based, HEK293, CRE-luciferase reporter, bursicon stimulation | AID 720647, 2013 | bursicon-stimulated, 4 h | 380,000 compounds, 0.35% hits | Drosophila bursicon receptor LGR2 (rickets) | inhibition, % at 9.99 µM;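 active = drop in luminescence signal, shown as inhibition above about 50% in the replicate tests, limit read from the data, passing the limit was not always enough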;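 note: agonist challenge used bursicon conditioned medium at about half maximal strength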
HSP90 inh confirm: HSP90 inhibitors, confirmation, cell lysate, luminescence; AID 1846, 2009; 2,300 compounds, 64% hits; rabbit reticulocyte lysate, luciferase refolding luminescence, 3 h; shares compounds with HSP90 inh; inhibition, % at 5.9 µM; in the data active = inhibition above about 18%;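 note: 0% = vehicle wells and 100% = reference inhibitor wells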
luciferase ctr: firefly luciferase inhibitors, HSP90 counter-screen, confirmation, artefact control for HSP90 inhibitor project, biochemical, luminescence, triplicate; shares compounds with HSP90 inh; inhibition, % at 5.9 µM; purified native firefly luciferase; AID 1847, 2009; 2,300 compounds, 48% hits;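 active = inhibition above the mean inhibition of all tested sample wells plus 3 SD, cut at about 10% in these data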;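 note: 0% = DMSO with luciferase and 100% = wells lacking luciferase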
Numbers without * were called inactive; / = no result given. Most compounds without a hit are left out; they make up all but 2.3% or so of the library.

SMILES | SENP8 block-1 | SENP7 inh | HSP90 inh | SENP8 block-2 | SENP6 block | LGR2 inh | HSP90 inh confirm | luciferase ctr
CC(=O)CC(=O)Nc1nc(C)cc(C)n1 | 4.7 | 0.2 | 27.1* | 4.6 | 3.8 | / | -1.1 | -3.5
COCC(C)n1c(C)cc(C(=O)Cn2nc(C(=O)O)c3ccccc3c2=O)c1C (stereo not drawn) | 17.3 | -11.7 | 41.7* | -7.7 | 9.2 | -69.6 | 51.8* | -11.4
CCc1ccc(/C=C2\SC(=S)N(CCCC(=O)Nc3ccccn3)C2=O)cc1 | 37.4 | -3.6 | 27.9* | -3.0 | 19.7 | / | 32.5* | -16.0
COC(=O)C1=C(CN2CCCc3ccccc32)NC(=O)NC1c1ccc(F)cc1 (stereo not drawn) | -42.8 | -0.5 | 46.4* | -2.2 | 2.4 | 16.8 | 14.9 | -9.9
Cc1ccc(S(=O)(=O)N(C)C[C@@H]2OCCCC[C@H](C)Oc3ccc(NC(=O)Nc4ccccc4)cc3C(=O)N([C@@H](C)CO)C[C@@H]2C)cc1 | / | / | / | / | / | -27.6 | / | /
COc1ccc(C(=O)COc2cccc(NC(=O)c3ccco3)c2)cc1 | 4.8 | -11.2 | 2.2 | -5.8 | -23.3 | / | / | /
O=C(c1cnccn1)N1CC(=O)N2[C@H](CO)[C@@H](c3ccc(-c4cccc(F)c4)cc3)[C@@H]2C1 | / | / | / | / | / | 1.2 | / | /
O=C(Nc1ccc(S(=O)(=O)NCCc2ccccc2)cc1)c1ccco1 | 6.4 | 7.9 | 25.9* | 1.6 | -0.6 | -12.1 | -7.2 | -8.7
Cc1ccc2nc(NC(=O)CSCC(=O)OCC(=O)c3ccccc3)sc2c1 | -1.8 | / | 65.6* | / | / | 12.9 | 78.5* | -9.8
O=C(Cn1c(=O)n(Cc2ccc(F)cc2)c(=O)c2ccccc21)NCC1CCCO1 (stereo not drawn) | 13.4 | 2.4 | 17.6* | -2.0 | -17.7 | 1.6 | -7.2 | -11.0
CC(C)(C)c1ccc(C(=O)N2CCN(Cc3ccccc3)CC2)cc1 | 4.3 | 8.3 | 21.7* | 8.3 | 16.8 | -0.3 | -2.9 | -16.9
Cc1ccc(NC(=O)O/N=C/c2ccc(F)cc2)cc1 | 8.9 | 2.0 | -0.3 | 1.6 | 5.8 | -65.4 | / | /
Cc1nonc1OCCN1CCN(c2ccccc2[N+](=O)[O-])CC1 | 21.0 | -4.7 | -1.8 | -1.3 | -9.2 | -8.3 | / | /
CC(C)NC(=O)N(C)C[C@H]1OCCCC[C@@H](C)Oc2ccc(NS(C)(=O)=O)cc2C(=O)N([C@@H](C)CO)C[C@H]1C | / | / | / | / | / | -2.4 | / | /
O=C(Oc1ccc2ccc(O)cc2c1)C1CCCCC1 | -16.9 | 3.2 | -1.5 | 6.6 | 25.7 | -3.3 | / | /
[O-]/[N+](=C\c1ccncc1)c1ccc(Br)cc1 | 19.8 | 16.3 | 30.9* | -3.4 | 8.4 | / | 97.3* | -9.6
C[C@@H]1CN([C@@H](C)CO)C(=O)c2cc(NC(=O)CCN3CCOCC3)ccc2O[C@H]1CN(C)S(C)(=O)=O | / | / | / | / | / | -16.1 | / | /
Oc1c(Br)cc(Br)cc1CNn1cnnc1 | 6.9 | -12.7 | 66.7* | -1.4 | -8.0 | 1.2 | -3.5 | -4.5
COc1ccc(C(CC(=O)O)NC(C)=O)cc1OC (stereo not drawn) | 14.0 | -7.2 | 18.0* | -3.2 | -2.8 | / | 4.4 | -7.5
C[C@@H]1CN([C@@H](C)CO)C(=O)Cc2cc(NS(=O)(=O)c3ccccc3)ccc2O[C@H]1CN(C)S(=O)(=O)c1cn(C)cn1 | / | / | / | / | / | 9.5 | / | /
CN(C)c1ccc(NC(=S)c2ccccn2)cc1 | 38.7 | / | 65.8* | / | / | 98.7* | 93.9* | 89.6*
COC(=O)c1ccc2nc(NC(=O)C3CCCCC3)sc2c1 | 13.3 | 5.2 | 18.2* | -1.3 | -16.1 | -61.3 | 35.2* | -17.3
C[C@@H]1CN([C@H](C)CO)C(=O)CCCn2cc(nn2)CO[C@@H]1CN(C)S(=O)(=O)c1cccs1 | / | / | / | / | / | -5.6 | / | /
COCC(=O)Nc1ccc(N2CCN(c3ccccc3)CC2)c(F)c1 | 9.5 | 10.2 | 27.4* | -8.7 | -0.1 | -5.9 | -7.3 | -12.6
CCCOc1ccc(C2Nc3cccc4cccc(c34)N2)cc1 | 6.7 | 1.9 | 38.9* | 3.5 | 5.4 | / | 18.4* | -17.2
SMILES | SENP8 block-1 | SENP7 inh | HSP90 inh | SENP8 block-2 | SENP6 block | LGR2 inh | HSP90 inh confirm | luciferase ctr
O=C(Oc1ccc2ccccc2c1)C1CCC1 | 3.1 | -23.1 | 37.1* | -22.8 | -0.3 | 3.7 | -2.7 | -16.3
Cc1nn(-c2ccc(C(=O)O)cc2)c(N)c1-c1ccccc1 | 17.1 | 0.0 | 20.9* | -9.4 | 11.9 | / | 48.4* | -0.6
Cc1occc1C(=O)Nc1cccc(/C=C/C(=O)O)c1 | 20.1 | 11.5 | -1.7 | -4.5 | 29.1 | -25.6 | / | /
COCCNC(=O)COC(=O)C1=Cc2ccccc2OC1 | -76.3 | -1.7 | -0.7 | 10.0 | -11.1 | 16.4 | / | /
C[C@H](NC(=O)C[C@H]1CC[C@H](NC(=O)C2CCOCC2)[C@H](CO)O1)c1ccccc1 | / | / | / | / | / | 4.5 | / | /
Nc1ccc(-c2cnc(-c3ccc(N)cc3)nc2)cc1 | -269.4 | 29.0 | 21.3* | -1.3 | -17.1 | / | 26.2* | 19.0*
Fc1cccc(/C=N/Nc2nc3ccccc3[nH]2)c1 | / | 6.5 | 3.9 | -13.6 | -11.9 | -27.2 | / | /
COc1ccc(-c2csc(NC(=O)c3ccccc3F)n2)cc1 | -8.1 | -1.2 | 33.5* | 7.5 | -0.8 | -2.9 | -11.4 | -31.9
CCn1c(/C=C/c2ccccc2Cl)nc2ccccc2c1=O | 6.0 | -12.5 | 2.9 | -13.0 | -16.4 | -10.1 | / | /
O=C(O)c1ccc(-c2nnc(-c3ccc([N+](=O)[O-])cc3)o2)cc1 | 24.9 | 1.4 | 4.1 | -0.2 | -20.1 | -0.7 | / | /
O=C(Nc1ccc(F)cc1)N1CC(=O)N2[C@H](CO)[C@H](c3ccc(C4=CCCC4)cc3)[C@@H]2C1 | / | / | / | / | / | 20.7 | / | /
CCCC#Cc1cnc2c(c1)C(=O)N([C@@H](C)CO)C[C@@H](C)[C@H](CN(C)S(=O)(=O)c1cn(C)cn1)O2 | / | / | / | / | / | -0.8 | / | /
COc1ccc(-c2cnn(-c3ccccc3)c2N)cc1OC | 28.2 | -4.3 | -3.5 | -12.1 | -14.3 | / | / | /
CCC1CCCCN1C(=O)CCCOc1ccccc1 (stereo not drawn) | 26.3 | 2.3 | 37.1* | -6.4 | -7.4 | / | 38.6* | 23.5*
C[C@@H]1CN([C@H](C)CO)C(=O)c2cccc(NC(=O)Nc3ccc4c(c3)OCO4)c2O[C@H]1CN(C)Cc1ccccc1 | / | / | / | / | / | 12.3 | / | /
O=C(Nc1cccc(F)c1)Nc1cnccn1 | 2.3 | 2.8 | 2.2 | -11.8 | -2.8 | -3.3 | / | /
CCOc1ccc(-c2nc(CN3CCCCC3CCn3cccn3)c(C)o2)cc1 (stereo not drawn) | -2.0 | 2.5 | 17.9* | -2.8 | 13.9 | -14.2 | 36.3* | 0.2
